Assay outcomes from PubChem BioAssay.
S1P4 antag – S1P4 receptor antagonists, primary screen, cell-based | S1P4-expressing cells, antagonist mode, reporter read-out | 220,000 compounds, 0.26% hits | inhibition, % at 4.98 µM | Sphingosine 1-phosphate receptor 4 (Homo sapiens), O95977 | AID 1510, 2009; in the data active = inhibition above about 29%;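 note: 0% = wells stimulated with agonist and 100% = vehicle wells without agonist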
INS promoter inh – inhibitors of insulin promoter-driven GFP, primary screen, imaging, TRM-6 cells (human fetal islet line), eGFP reporter, cell count | reporter expression induced with tamoxifen | inhibition, % at 2 µM | 130,000 compounds, 0.9% hits | AID 1273, 2008;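 active = inhibition above the mean plus 3 SD, with well images judged a real hit on visual review, cut at about 60% in these data, passing the limit was not always enough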
EP2 antag – human EP2 receptor antagonists, primary screen, TR-FRET cAMP, C6 glioma cells; 260,000 compounds, 0.52% hits; inhibition, % at 25 µM; Prostaglandin E2 receptor EP2 subtype (Homo sapiens), P43116; C6 glioma cells expressing human EP2; cells stimulated with saturating PGE2;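 active = percent inhibition above 40 after rounding to a whole number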;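 note: rat C6 glioma host cells with rolipram phosphodiesterase inhibitor present; the protocol text gives 20 µM as final concentration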
S1P3 antagonist – S1P3 receptor antagonists, primary screen, cell-based. CHO S1P3 NFAT-BLA reporter, FRET fluorescence, antagonist mode. 170,000 compounds, 0.27% hits. Sphingosine 1-phosphate receptor 3 (Homo sapiens), Q99500. inhibition, % at 4.98 µM;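 active = inhibition above the plate cutoff, the mean inhibition of test wells on that plate plus 3 SD, cut at about 28% in these data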;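 note: cells challenged with S1P at its EC80 of 0.8 µM; blue over green emission ratio from cleaved BLA substrate after 4 h stimulation; 0% = S1P-stimulated wells and 100% = unstimulated DMSO-only wells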
S1P4 ag – S1P4 receptor agonists, primary screen, cell-based. Sphingosine 1-phosphate receptor 4 (Homo sapiens), O95977. S1P4-expressing cell line, agonist reporter assay. activation, % at 4.98 µM. 220,000 compounds, 0.35% hits. AID 1509, 2009; in the data active = activation above about 11%;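 note: 0% = DMSO vehicle and 100% = reference agonist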
EP2 mod – EP2 receptor modulators, cAMP readout, primary screen, cell-based, HTRF cAMP, PGE2 stimulation. 260,000 compounds, 0.83% hits. EP2-expressing cells, cAMP HTRF FRET, PGE2 co-stimulation. induction, % at 25 µM. Prostaglandin E2 receptor EP2 subtype (Homo sapiens), P43116. AID 940, 2007;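 active = compounds whose cAMP rise, as percent of the full-agonist control response, exceeds 60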;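 note: rat C6 glioma line stably carrying human EP2 under a CMV promoter; the protocol text gives 20 µM as final concentration; 100% = response of wells given 1 µM PGE2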
S1P4 antag cf – S1P4 receptor antagonists, human, confirmation, cell-based; 520 compounds, 71% hits; shares compounds with S1P4 antag; inhibition, % at 4.98 µM; AID 1524, 2009; S1P4-expressing cell line, antagonist mode, reporter read-out; in the data active = inhibition above about 30%
S1P1 antagonist – S1P1 receptor antagonists, human, counter-screen for S1P4 antagonist project, cell-based; shares compounds with S1P4 antag; cell-based S1P1 antagonist counterscreen, inhibition; inhibition, % at 4.98 µM; 520 compounds, 37% hits; AID 1564, 2009; in the data active = inhibition above about 40%;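 note: receptor stimulated with S1P near its EC80; 0% = agonist stimulated wells and 100% = vehicle only wells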
Target sequence (P21453 whole entry, looked up): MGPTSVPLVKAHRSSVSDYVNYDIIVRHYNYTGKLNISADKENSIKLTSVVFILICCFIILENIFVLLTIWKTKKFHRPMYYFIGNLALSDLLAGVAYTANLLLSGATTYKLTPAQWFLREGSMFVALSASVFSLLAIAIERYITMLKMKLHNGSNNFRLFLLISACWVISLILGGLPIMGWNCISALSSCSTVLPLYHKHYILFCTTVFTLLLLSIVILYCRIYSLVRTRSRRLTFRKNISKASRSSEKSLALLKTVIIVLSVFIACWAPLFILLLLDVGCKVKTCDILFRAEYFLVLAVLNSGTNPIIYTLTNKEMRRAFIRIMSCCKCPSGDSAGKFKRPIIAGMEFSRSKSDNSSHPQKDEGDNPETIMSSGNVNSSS
Active calls of the source: *; i = inactive; / = not tested or not shown. Most compounds without a hit are left out; they make up all but 2.4% or so of the library.

SMILES	S1P4 antag	INS promoter inh	EP2 antag	S1P3 antagonist	S1P4 ag	EP2 mod	S1P4 antag cf	S1P1 antagonist
CC(C)N(c1nnc(NC(=O)c2ccc(Cl)cc2Cl)s1)C(C)C	/	/	15	/	/	11	/	/
O=[N+]([O-])c1ccc(Cl)c(S(=O)(=O)N2CCCCCC2)c1	10	-16	6	13	-1	38	/	/
CCn1c(=O)n(CC(=O)N2CCCCC2C)c2cccnc21 (stereo unspecified)	/	/	/	/	/	-2	/	/
COc1ccc(NC2=NCC(=O)N2c2ccccc2)cc1	/	/	6	/	/	2	/	/
CCOC(=O)COc1ccc(/C=C/[N+](=O)[O-])c(OCC(=O)OCC)c1	30*	/	33	/	-4	-16	116*	83*
CCC(CC)N1CCN(S(=O)(=O)CC)CC1	/	/	16	/	/	-67	/	/
O=S(=O)(Nc1cccc2ncccc12)c1cccs1	54*	/	1	4	-1	2	106*	91*
CC1(C)CN=C(N(C(=O)Nc2ccccc2)c2ccccc2F)S1	-6	/	5	-6	-1	43	/	/
COc1ccc(/C=c2/sc3n(c2=O)C(c2ccccc2OC)C2=C(N=3)c3ccccc3CC2)cc1O (stereo unspecified)	33*	-29	8	/	-4	4	78*	70*
Cc1nc2c(=O)n(C)c(=O)n(C)c2nc1Cl	49*	18	9	3	0	3	94*	51*
COC(=O)/C(N=Nc1cccc(C(F)(F)F)c1)=C(\C)O	-20	6	0	/	2	30	/	/
CCc1nnc(N/N=C/c2ccccc2F)n1N	93*	-6	9	-9	0	16	-15	-10
CCC(=O)Nc1ccc(C(=O)n2nc(C)cc2C)cc1	1	/	10	-25	0	-20	/	/
CN1CCN(C(=O)/C(=C/c2ccccc2)c2ccccc2)CC1	13	43	6	/	0	7	/	/
O=C(Cc1ccccc1)Nc1ccc2c(c1)C(=O)OC2	/	/	12	/	/	-15	/	/
Nc1ccc2c(C(F)(F)F)cc(=O)oc2c1	46*	/	18	5	0	-33	45*	35
Cc1ccc2cc(CN(Cc3nnnn3Cc3ccc(F)cc3)C3CCCCC3)c(=O)[nH]c2c1C	/	/	35	/	/	6	/	/
CN(C)C(CNS(=O)(=O)c1ccc2c(c1)CCC(=O)N2)c1ccc2c(c1)OCO2 (stereo unspecified)	/	/	9	/	/	-34	/	/
CC(NC(=O)c1ccccc1Cl)c1n[nH]c(=S)n1C (stereo unspecified)	/	/	3	/	/	-4	/	/
O=C1/C(=C/Nc2ccc3c(c2)OCO3)CCc2ccccc21	31*	/	12	47	0	36	21	74*
O=C(CN1CCCCC1)Nc1cc(Cl)ccc1Oc1ccccc1	-16	/	1	22	1	50	/	/
CN1/C(=C/C(=O)c2nc(S(C)(=O)=O)ncc2Cl)C(C)(C)c2ccccc21	65*	/	9	-6	-7	-47	111*	-2
COCCNc1ncnc2c1cnn2-c1ccc(Cl)cc1	33*	/	6	/	0	-11	8	20
O=C(CCCn1cnc([N+](=O)[O-])n1)Nc1cccc2ccccc12	112*	42	5	-11	0	6	0	17
CC(C)N(C(=O)COC(=O)c1ccccc1C(=O)c1ccc(Cl)c([N+](=O)[O-])c1)C(C)C	31*	/	32	-3	-1	12	60*	46*
SMILES	S1P4 antag	INS promoter inh	EP2 antag	S1P3 antagonist	S1P4 ag	EP2 mod	S1P4 antag cf	S1P1 antagonist
COCCN=C1Sc2nc3c(C)cccc3cc2CN1Cc1ccco1	51*	-34	14	/	-1	51	24	8
Cc1oc(-c2cccc(Cl)c2)nc1CN1CCC(C(=O)NCCCN2CCCC2=O)CC1	-16	/	3	-29	1	-1	/	/
CN(c1ccccc1)c1ccc(/C=C/[N+](=O)[O-])cc1	55*	/	13	-17	3	-71	119*	66*
COc1cccc(/C(O)=C2/C(=O)C(=O)N(CCCN3CCOCC3)C2c2ccco2)c1 (stereo unspecified)	/	/	12	/	/	7	/	/
O=C1CCCCc2sc(Br)c([N+](=O)[O-])c2N1	80*	/	10	1	-3	-32	102*	66*
CCc1ccc2[nH]c(=O)c(CN(CC3CCCO3)C(=S)NCc3ccco3)cc2c1 (stereo unspecified)	20	/	6	-24	0	-23	/	/
O=C(CN1CCCCCC1)NCC1CCCO1 (stereo unspecified)	7	/	10	-26	-1	15	/	/
O=C(O)c1cccc(NC(=S)NC(=O)c2ccc(-c3ccccc3)cc2)c1	-3	0	2	-12	1	-7	/	/
COc1ccc(OC)c2c1C(=O)C(Cl)=C(Cl)C2=O	56*	/	112*	31*	1	-33	107*	74*
CC(C)(C)C(=O)Cn1ncc(Br)c(Br)c1=O	64*	/	12	-1	-4	23	93*	34
C=CCn1c(Sc2ncc([N+](=O)[O-])s2)n[nH]c1=O	69*	/	8	2	4	-42	111*	51*
CCCN(CCC)S(=O)(=O)c1ccc(Cl)c([N+](=O)[O-])c1	52*	/	14	-19	-2	-14	100*	21
Cc1cc(C)n(-c2cc(N3CCN(S(=O)(=O)c4ccc(Cl)cc4)CC3)ccc2[N+](=O)[O-])n1	60*	-3	5	-3	-1	24	14	26
Cc1ccc(-c2nnc(-c3cn(C)c4ccccc34)o2)cc1	/	/	13	/	/	-28	/	/
O=S(=O)(c1ccc(Br)c2nsnc12)N1CCOCC1	79*	-178	13	19	1	-28	39*	36
OCCN(Cc1ccncc1)CC1(c2ccc(Cl)cc2)CC1	/	/	4	/	/	-17	/	/
CCC(=O)Nc1ccc(C(=O)Cn2ncc(Cl)c(Cl)c2=O)cc1	75*	/	13	6	-2	-5	106*	48*
Cc1ccc2[nH]c3c(N4CCN(Cc5ccccc5)CC4)ncnc3c2c1	-4	/	31	/	-1	-37	/	/
Cc1cc(C(=O)Cn2ncc(Cl)c(Cl)c2=O)c(C)n1CC(F)(F)F	90*	/	7	0	-1	17	105*	65*
